Compounds with a hit are over-represented: about 2.4% of the library has one in this group of screens.
D2 PAM-1 = potentiates the human D2 dopamine receptor allosterically. P14416. DiscoveRx D2 beta-arrestin cells, luminescence, 90 min; 100% = 57 uM dopamine signal. potentiation, % (concentration not given with the values). 360,000 compounds, 0.23% hits; in the data active means potentiation above about 50%; inconclusive means mostly about 30% to 49%
Target sequence (P14416 whole entry, looked up): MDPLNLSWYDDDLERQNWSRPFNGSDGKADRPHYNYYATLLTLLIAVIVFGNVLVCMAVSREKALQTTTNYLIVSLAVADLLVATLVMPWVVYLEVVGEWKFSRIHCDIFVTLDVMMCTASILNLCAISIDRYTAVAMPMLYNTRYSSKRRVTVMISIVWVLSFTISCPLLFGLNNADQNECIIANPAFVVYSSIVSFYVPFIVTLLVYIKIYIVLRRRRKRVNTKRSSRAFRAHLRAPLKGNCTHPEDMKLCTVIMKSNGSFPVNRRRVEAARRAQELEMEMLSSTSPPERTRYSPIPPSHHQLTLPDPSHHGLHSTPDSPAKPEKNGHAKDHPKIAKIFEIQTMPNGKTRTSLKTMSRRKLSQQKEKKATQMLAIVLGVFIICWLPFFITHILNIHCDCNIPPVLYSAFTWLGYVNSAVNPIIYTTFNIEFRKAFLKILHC
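D2 cells co-treated with compound plus 50 nM dopamine (EC20) for 90 min at 37 deg C to detect potentiation. Beta-arrestin recruitment was read as enzyme-fragment luminescence after 1 h at ambient temperature. Full response was set by 57 uM dopamine.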
D2 ag-1 = agonists of human D2 dopamine receptor (beta-arrestin); P14416; DiscoveRx PathHunter D2 beta-arrestin, luminescence, 90 min; 100% = 57 uM dopamine signal; activation, % (no concentration beside the values); 360,000 compounds, 0.084% hits; AID 624465; in the data active means activation above about 40%; inconclusive means between about 15% and that limit
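Agonist mode: compounds alone added to overnight-plated D2 PathHunter cells for 90 min at 37 C, with 57 uM final dopamine (EC100) defining full response. Beta-arrestin recruitment detected by chemiluminescent reagent, read after 1 h at ambient temperature.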
B2AR arrestin = recruits beta-arrestin to the human beta2-adrenergic receptor. Potency, µM (highest dose often 46.1 µM), actives largely listed as activators. 330,000 compounds, 0.02% hits. beta-arrestin recruitment to beta2AR, cell-based reporter. P07550. AID 492947; further: nearly all actives have a fitted effect of over 65% in size
D2 ag-2 = agonists of human D2 dopamine receptor. P14416. HEK293 T-REx D2 cells, calcium flux agonist mode. activation, % at 2 µM. 340,000 compounds, 0.53% hits. AID 485358;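 active means activation over 3 SD above normal in the single-dose calcium agonist read, cut at about 30% in these data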
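In this primary screen, compounds producing a positive calcium signal within 180 s of addition to tetracycline-induced, force-coupled HEK293 Trex D2 cells are flagged; cells are dye-loaded with a no-wash calcium kit beforehand.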
D2 PAM-2 = positively modulates the human D2 dopamine receptor allosterically. HEK293 T-REx D2, calcium flux, EC20 dopamine potentiation. potentiation, % at 10 µM. P14416. 340,000 compounds, 0.34% hits;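 active means potentiation over 3 SD above the plate norm, cut at about 30% in these data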
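Tetracycline-induced Hek293 Trex D2 cells, force-coupled to calcium, loaded with no-wash calcium dye. Compound added with 180 s kinetic read for agonism, then EC20 dopamine and a further 180 s read for potentiation.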
D2 antagonist = antagonizes the human D2 dopamine receptor | P14416 | HEK293 TREx D2 cells, calcium flux, dopamine EC80 | inhibition, % at 10 µM | 340,000 compounds, 2% hits | AID 485344; in the data active means inhibition above about 30%; inactive means below that, where a call was filed
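Compounds are added to dye-loaded, induced HEK293 T-REx cells coupled to calcium release via D2; after a 3 min kinetic read an EC80 dopamine stimulus is given and fluorescence is recorded for 3 more min.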
D3 arrestin ag = activates human D3 dopamine receptor beta-arrestin recruitment; shares compounds with D2 ag-2; DiscoveRx D3 beta-arrestin cells, luminescence, 90 min; Potency, µM (highest dose often 76.9 µM), actives largely listed as activators; 2,300 compounds, 4% hits; AID 720506; further: nearly all actives have a fitted effect of over 70% in size
D2 ag-3 = activates human D2 dopamine receptor in D3 counterscreen | shares compounds with D2 ag-2 | DiscoveRx PathHunter D2 beta-arrestin, luminescence, 90 min; response scale: percent relative to full dopamine signal | Potency, µM (titrated, usually from 76.9 µM), hits mostly activators | 2,300 compounds, 5.9% hits | AID 720507; further: nearly all actives have a fitted effect of over 70% in size
A number is an active result; n = inactive; u = inconclusive; x = not tested or not shown. Unless noted, the call rests on the fitted dose curve; in most records, active means well fitted activation curve with a large enough effect; inconclusive means small, poorly fitted or top-dose-only effect; inactive means flat fitted curve, though single readings scatter.

SMILES | D2 PAM-1 | D2 ag-1 | B2AR arrestin | D2 ag-2 | D2 PAM-2 | D2 antagonist | D3 arrestin ag | D2 ag-3
Cc1ncoc1C(=O)N1CCCC(N2CCN(c3ccccc3F)CC2)C1 (centres undefined) | n | n | n | 35.9 | n | n | n | n
CC(C)OC(=O)C(CC(=O)O)NCc1ccccc1 (centres undefined) | n | n | n | n | n | 68.2 | n | n
COc1ccc(N2CCN(C(=O)CN(C)S(=O)(=O)c3cccs3)CC2)cc1 | n | n | n | n | n | n | x | x
Cc1ccc(S(=O)(=O)N2CCOCC2)cc1NC(=O)CNCc1ccc(Cl)cc1Cl | n | n | n | x | x | x | x | x
CCCCS(=O)(=O)NC1=NCN(CCO)CN1 | n | n | n | n | n | n | x | x
COc1ccc(-c2[nH]ncc2CN2CCC(O)(c3ccc(Cl)cc3)CC2)cc1 | n | n | n | n | n | n | x | x
CCOC(=O)C1(Cc2cccc(OC)c2)CCCN(CCO)C1 (centres undefined) | n | n | n | n | n | n | x | x
CCCCc1ccc(N/C(N)=N/c2nc(C)cc(C)n2)cc1 | n | u | n | 55.8 | n | 43.3 | u | u
COc1ccc(-c2cc(C(=O)Nc3ccc4c(c3)OCO4)no2)cc1OC | n | n | n | n | n | n | x | x
O=C(N/N=C/c1ccccc1F)c1cc2c(ccc3ccccc32)o1 | n | n | n | n | n | n | x | x
Cc1ccc(N(CC(=O)N2CCN(c3cc(Cl)ccc3C)CC2)S(=O)(=O)c2c(C)noc2C)cc1 | x | x | x | n | n | x | x | x
Cc1cc(C)c(NC(N)=S)c(C)c1 | n | n | n | n | n | n | n | n
COc1ccc(/C=N/Nc2nnc(C)n2N)cc1OC(C)=O | n | n | n | n | n | n | u | n
O=c1[nH]c(C2CCN(S(=O)(=O)c3cccc(Cl)c3)CC2)nc2c1nnn2Cc1ccccc1 | n | n | n | n | n | n | x | x
O=C1C(=O)N(CCCn2ccnc2)C(c2cccnc2)/C1=C(/O)c1ccc(F)cc1 (centres undefined) | n | n | n | 40.1 | n | n | n | n
Nc1c(C(=O)c2ccc(Cl)cc2)sc2nsc(SCCN3CCOCC3)c12 | n | n | n | n | n | n | n | n
Cc1[nH]n(-c2ccccc2)c(=O)c1/C=N/Nc1nncc(-c2ccccc2)n1 | n | n | n | n | n | n | x | x
Cc1noc(C)c1NC(=O)Nc1ccc2c(c1)C(=O)N([C@H](C)CO)C[C@H](C)[C@@H](CN(C)S(=O)(=O)c1ccccc1)O2 | n | n | n | x | x | x | x | x
CS(=O)(=O)Nc1ccccc1C(=O)Nc1cc(Cl)cc(Cl)c1 | n | n | n | n | n | n | n | n
CC1=C(C(=O)OC2CCCC2)C(c2cccc(Cl)c2Cl)CC(=O)N1 (centres undefined) | x | x | x | x | n | x | x | x
O=C(Nc1ccccc1N1CCCC1)c1cc2ccccc2o1 | n | n | n | n | x | n | x | x
Cc1cccc(Cn2c(-c3cccc(Br)c3)nc3ccccc32)c1 | x | x | x | x | n | x | x | x
Cc1cccc(C(=O)Nc2ccc(C(=O)N/N=C/c3ccc4c(c3)OCO4)cc2)c1 | n | n | n | n | n | n | x | x
Cc1ccc(C(=O)OC(C)C(=O)NC(C)CCc2ccccc2)o1 (centres undefined) | n | n | n | n | n | n | n | n
COc1ccc([C@H]2C[C@@H](n3cc(C4CC4)nn3)[C@H](O)CN2Cc2cccs2)cc1 | n | n | x | x | x | x | x | x
SMILES | D2 PAM-1 | D2 ag-1 | B2AR arrestin | D2 ag-2 | D2 PAM-2 | D2 antagonist | D3 arrestin ag | D2 ag-3
C[N+]1(CC(=O)OC2CCCCCCCCCCC2)CCCC1 | n | n | n | n | x | n | x | x
CCCn1c(COc2ccccc2)nc2ccccc21 | n | u | n | x | x | x | u | n
O=Cc1ccc(-c2cccs2)s1 | n | n | x | x | x | x | x | x
O=C(c1ccc(Cl)c(S(=O)(=O)N2CCCCC2)c1)N1CCCC(C(F)(F)F)C1 (centres undefined) | n | n | n | n | n | n | n | n
COCCOC(=O)c1c(C)oc2ccc(OC(=O)c3ccco3)cc12 | n | n | n | n | n | n | x | x
CCOC(=O)CSc1nc2c([nH]c3ccccc32)c(=O)n1C | n | n | n | n | n | n | x | x
CC(C)n1ncc2c(C(=O)N3CCN(Cc4ccc(Br)s4)CC3)cc(C3CC3)nc21 | n | u | n | 64 | n | 70 | n | u
COCc1cc(=O)n2c([nH]c3ccccc32)c1C#N | n | n | n | n | n | 36.9 | n | n
COc1ccc(S(=O)(=O)NC2CCCCCC2)c(OC)c1 | n | n | n | x | x | x | x | x
O=C(CN1CCN(c2ccccc2)CC1)Nc1ccc(Oc2ccccc2)cc1 | n | n | n | 55 | n | 58 | u | u
COc1ccc(CCNC(=O)COC(=O)c2ccc(N3CCCC3=O)cc2)cc1OC | n | n | n | n | n | n | x | x
NC(=S)N=Nc1c(O)[nH]c2ccc(F)cc12 | n | n | n | n | n | n | x | x
Cc1ccc(S(=O)(=O)N2CCOCC2)cc1NC(=O)CNCc1cccnc1 | 62.6 | 48.1 | n | 76.6 | n | 59.7 | 3.55µM | 35.5µM
CCc1ccc(CN2CCCC(CCC(=O)N3CCN(c4ccccn4)CC3)C2)o1 (centres undefined) | n | n | n | n | n | n | n | n
Cc1occc1-c1nnc(SCC(=O)Nc2nc3ccccc3s2)o1 | n | n | n | 45 | n | n | n | n
O=S(=O)(NCC1CCCN(Cc2ccccc2O)C1)c1cccc2cccnc12 (centres undefined) | n | n | n | 48.5 | n | n | n | n
Cc1ccc(NC(=O)COC(=O)c2ccccc2-c2nc3ccccc3s2)c(C)c1 | n | n | n | n | n | n | x | x
COc1ccc(CCn2c(N)cc(=O)[nH]c2=O)cc1OC | n | n | n | n | n | n | x | x
COCCn1nnnc1C(c1cc2cccc(C)c2[nH]c1=O)N1CCN(c2ccccc2F)CC1 (centres undefined) | n | n | n | n | n | 34 | x | x
CC1=CC(C)C(/C=N/N=C(N)N)C(C)C1 (centres undefined) | n | n | n | n | n | n | n | n
OC(COCc1ccccc1)CN1CCc2ccccc2C1 (centres undefined) | n | n | n | n | n | 46.9 | x | x
Cc1ccc(C(=O)NCC(=O)NCC(=O)OCC(=O)c2ccc(F)cc2)cc1 | n | n | n | 49 | n | n | n | n
C=CCn1c(SCC(=O)NC2CCS(=O)(=O)C2)nnc1-c1ccncc1 (centres undefined) | n | n | n | n | n | n | x | x
COc1cccc(NS(=O)(=O)NC(=O)c2c[nH]c3ccccc23)c1 | n | n | n | n | n | n | x | x
CCOC(=O)C1CCN(Cc2cccc(OC)c2)CC1 | n | u | n | 76.2 | n | 43.6 | n | n

Screening data: PubChem BioAssay, National Center for Advancing Translational Sciences (NCATS)
